KCNQ2 pot: potentiators of rat KCNQ2 potassium channel; 310,000 compounds, 0.54% hits; B-score at 10 µM; CHO-K1 KCNQ2, FluxOR thallium flux fluorescence; stronger effect = higher value; Potassium voltage-gated channel subfamily KQT member 2 (Rattus norvegicus), O88943;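 active means fluorescence ratio B-score at least 3 SD of library B-scores, with initial fluorescence B-score within 3 of them, cut at about 5.3 in these data; same plate scores as AID 2156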;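 further: B-score of peak minus minimum over baseline fluorescence ratio after K+ and Tl+ stimulus; positive B-score means potentiation of KCNQ2 with more thallium influx and brighter signal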
KCNQ2 block: rat KCNQ2 potassium channel inhibitors, primary screen, cell-based, CHO-K1, FluxOR thallium flux, B-score; Potassium voltage-gated channel subfamily KQT member 2 (Rattus norvegicus), O88943; 20 min; stronger effect = lower value; B-score at 10 µM; 310,000 compounds, 1.1% hits; AID 2156, 2009;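 active means fluorescence ratio B-score at most minus 3 library SDs, with starting brightness B-score within 2 library SDs, cut at about -5.5 in these data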
Kir21 conf inh: mouse Kir2.1 channel blockers, retest, confirmation, cell-based, FluxOR thallium flux, duplicate. shares compounds with KCNQ2 pot. Kir2.1-expressing cells, FluxOR thallium flux fluorescence; stronger effect = lower value. Tl flux remaining, % of negative control (stronger effect = lower value), % at 10 µM. 2,300 compounds, 41% hits;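 active means Primary-screen hit whose thallium flux fell at least 3 control SD below untreated wells in both duplicates, with normal baseline fluorescence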;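 further: 0% = blank wells without stimulus and 100% = stimulated no-compound controls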
HEK293 ctr: counter-screen for Kir2.1 inhibitors: effect in parental HEK293 cells; AID 2105; FluxOR signal as % of negative control (100 = no effect), % at 10 µM; FluxOR thallium flux fluorescence; 0% = unstimulated blank wells; 2,300 compounds, 19% hits; shares compounds with KCNQ2 pot;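 active means dye signal at least 3 control SD above or below untreated wells in both duplicates, raw fluorescence within 3, either direction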;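 further: percent is based on the flux ratio of peak minus minimum fluorescence over baseline F0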
CHO-K1 ctr: nonspecific thallium flux increase in parental CHO-K1, confirmation, counter-screen for KCNQ2 potentiator project, cell-based, FluxOR thallium flux, duplicate. shares compounds with KCNQ2 pot. parental CHO-K1 cells, FluxOR thallium flux fluorescence; zero = vehicle mean+3SD, 100% = vehicle-minus-blank window. activity increase over 3SD of controls, % at 10 µM. 1,200 compounds, 43% hits. AID 2282, 2010;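 active means signal rise of at least 3 SD above the untreated control mean, in both duplicate wells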;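 further: counter screen of KCNQ2 potentiator hits so any rise reflects channel-independent effects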
KCNQ1 sel pot: human KCNQ1 channel potentiation off-target, confirmation, selectivity assay for KCNQ2 potentiator project, cell-based, CHO, FluxOR thallium flux; shares compounds with KCNQ2 pot; CHO KCNQ1 stable, FluxOR thallium flux fluorescence; beyond 3SD, as % of vehicle-control signal; activation over 3SD threshold, % at 10 µM; 1,200 compounds, 28% hits;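 active means fluorescence ratio rise of at least 3 SD of vehicle wells above their mean, in both replicate wells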;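 further: 0% = vehicle mean plus 3 SD and 100% = vehicle minus unstimulated blank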
KCNQ2 pot conf: rat KCNQ2 channel potentiators, confirmation, cell-based, CHO, FluxOR thallium flux, duplicate | potentiation, less the hit threshold, % at 10 µM | 1,200 compounds, 68% hits | CHO-KCNQ2 cells, FluxOR thallium flux fluorescence | shares compounds with KCNQ2 pot | AID 2287, 2010;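 active means fluorescence ratio rising 3 SD or more over the vehicle control mean in both replicates, plus primary screen hit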;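 further: peak minus minimum thallium fluorescence divided by baseline after K/Tl stimulus; 0% = vehicle mean plus 3 SD and 100% = vehicle minus unstimulated blank difference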
Kir2-1 sel: mouse Kir2.1 channel activation off-target, confirmation, selectivity assay for KCNQ2 potentiator project, cell-based, HEK293, FluxOR thallium flux | 1,200 compounds, 2% hits | HEK293 Kir2.1, FluxOR thallium flux fluorescence | activity over 3SD threshold, % at 10 µM | shares compounds with KCNQ2 pot;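 active means fluorescence ratio rise of at least 3 SD above the vehicle-control mean, seen in both replicates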;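 further: 0% = vehicle mean plus 3 SD and 100% = vehicle minus no-stimulus blank window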
KCNQ2 W236L MoA: potentiators of retigabine-insensitive KCNQ2 W236L, mechanism study for KCNQ2 potentiator project, cell-based, rat KCNQ2 W236L, CHO, automated patch clamp; shares compounds with KCNQ2 pot; automated patch clamp current; current increase over 3SD of negative controls (%), stronger effect = higher value, % at 25 µM; 940 compounds, 10% hits; AID 2558, 2010;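 active means current increase at least 3 SD of the untreated controls above them in both duplicate recordings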
Target sequence (O88943 whole entry W236L, looked up): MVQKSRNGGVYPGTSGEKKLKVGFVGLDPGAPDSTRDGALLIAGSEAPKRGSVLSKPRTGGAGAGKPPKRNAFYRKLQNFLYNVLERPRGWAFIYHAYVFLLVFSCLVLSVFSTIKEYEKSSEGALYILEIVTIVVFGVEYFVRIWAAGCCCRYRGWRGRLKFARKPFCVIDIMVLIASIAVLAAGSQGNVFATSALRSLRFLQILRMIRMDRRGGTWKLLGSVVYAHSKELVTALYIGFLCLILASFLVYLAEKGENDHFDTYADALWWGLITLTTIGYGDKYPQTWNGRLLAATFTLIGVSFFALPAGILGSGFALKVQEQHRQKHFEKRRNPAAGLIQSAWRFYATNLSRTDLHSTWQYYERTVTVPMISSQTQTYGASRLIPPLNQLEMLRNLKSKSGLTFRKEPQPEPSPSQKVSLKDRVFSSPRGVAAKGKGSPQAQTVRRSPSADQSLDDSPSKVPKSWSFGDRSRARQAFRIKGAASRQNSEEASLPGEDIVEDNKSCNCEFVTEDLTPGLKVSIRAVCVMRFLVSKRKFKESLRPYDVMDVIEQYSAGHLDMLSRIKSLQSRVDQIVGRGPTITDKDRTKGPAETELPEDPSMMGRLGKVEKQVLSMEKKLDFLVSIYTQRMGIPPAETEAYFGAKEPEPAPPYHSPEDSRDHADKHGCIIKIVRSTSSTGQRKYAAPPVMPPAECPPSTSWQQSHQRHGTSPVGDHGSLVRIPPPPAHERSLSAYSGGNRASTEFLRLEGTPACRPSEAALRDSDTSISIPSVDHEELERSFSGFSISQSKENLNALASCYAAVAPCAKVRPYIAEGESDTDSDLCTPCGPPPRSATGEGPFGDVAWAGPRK
* marks the source's active call; other numbers are inactive results; i = inactive; . = no result shown. In the library only some 1.6% were active in any assay of this set; here they are far more common.

SMILES	KCNQ2 pot	KCNQ2 block	Kir21 conf inh	HEK293 ctr	others
N#CCC(=O)N/N=C\c1cccc(OC/C=C/c2ccccc2)c1	0.15	i	.	.
CCCCn1c(N)c(N(CCOC)C(=O)COC(=O)COc2ccc(CC)cc2)c(=O)[nH]c1=O	0.19	i	.	.
CC1=CC(C)(C)n2c(O)c(N=NC(N)=S)c3c(C)c(C)cc1c32	1.9	i	.	.
Cc1cc(C)cc(C(=O)NC(CC(N)=O)c2ccc(NC3CCCC3)c([N+](=O)[O-])c2)c1 (configuration not stated)	0.76	i	.	.
Cc1cc(C)c(C(=O)N2CCCC(CNC(=O)C3(c4ccc(Cl)cc4)CC3)C2)c(=O)[nH]1 (configuration not stated)	0.32	i	.	.
O=c1c2c3c(sc2[nH]c(=S)n1Cc1ccco1)CCC3	4.7	i	.	.
Cc1ccc(CN2CCNC(=O)C2CC(=O)NCC(F)(F)F)o1 (configuration not stated)	.	i	.	.
CCCn1nc(NC(=O)CC(C)C)c2cc3cccc(C)c3nc21	5.3*	i	i	i	CHO-K1 ctr=-19;KCNQ1 sel pot=-32;KCNQ2 pot conf=-20;Kir2-1 sel=-41
N#C/C(=C\c1cccc(Oc2ccccc2)c1)C(=O)N1CCOCC1	-6.4	-6.4*	36%*	i
CC(=O)Nc1ccc(S(=O)(=O)N2CCC(NC(=O)C(Cc3ccccc3F)NC(C)=O)CC2)cc1 (configuration not stated)	0.02	i	.	.
O=C1CC(N2CCC(Cc3ccccc3)CC2)C(=O)N1CCc1ccccc1 (configuration not stated)	5.7*	i	i	i	CHO-K1 ctr=-6;KCNQ1 sel pot=-28;KCNQ2 pot conf=7.5*;Kir2-1 sel=-32;KCNQ2 W236L MoA=i
CCOc1cc(CNCCO)cc(Br)c1OCc1ccccc1Cl	-7.4	-7.4*	i	i
CN1C(C(=O)NCc2ccccc2)CC2Cn3c(nc4cc5ccccc5cc43)C21 (configuration not stated)	.	i	.	.
O=C(CCN1CCc2ccccc21)c1ccc2c(c1)OCCO2	0.36	i	.	.
Cc1cccc(N2CCN(C(=O)c3ccc(N4CCCC4=O)cc3)CC2C)c1 (configuration not stated)	2.3	i	.	.
O=S(=O)(c1ccccc1F)N1CCCc2ccccc21	0.02	i	60%*	i
O=C(N/C(=C/c1ccc(Br)cc1)C(=O)N1CCCCC1)c1ccccc1F	.	i	.	.
CN(CC(=O)NCCc1ccc(F)cc1)Cc1cccc(Cl)c1	.	i	45%*	i
Cc1cc2oc(=O)cc(Cn3nnc(-c4ccc(Cl)cc4)n3)c2cc1C(C)C	.	i	.	.
COCCN=C1N[C@@H](c2ccc(Br)cc2)C(C(=O)OC)=C(C)N1Cc1ccccc1	.	i	32%*	74%*
COc1cccc(C(C)NC(=S)NCc2ccc(F)cc2)c1 (configuration not stated)	3.2	i	48%*	i
CCC(=O)NC(NC(=S)Nc1c(C)n(C)n(-c2ccccc2)c1=O)C(Cl)(Cl)Cl (configuration not stated)	0.01	i	.	.
Cc1ccc(C(C)C)c(OCCNCc2ccccc2)c1	1.1	i	16%*	i
CCCCOc1ccc(C(=O)N2CCN(CC(=O)Nc3ccc(C)cc3)CC2)cc1OC	0.13	i	.	.
CCOC(=O)c1nc(C)nc(Sc2n[nH]c(-c3cc(C(F)(F)F)cc(C(F)(F)F)c3)n2)c1C	.	i	.	.
SMILES	KCNQ2 pot	KCNQ2 block	Kir21 conf inh	HEK293 ctr	others
CCCC(=O)N(CCN1CCOCC1)c1nc2c(F)cc(F)cc2s1	1.4	i	.	.
CC1CCCC(NC(=O)Cc2ccc(Br)cc2)C1C (configuration not stated)	5.5*	i	i	i	CHO-K1 ctr=49*;KCNQ1 sel pot=1.4*;KCNQ2 pot conf=3.0*;Kir2-1 sel=-12;KCNQ2 W236L MoA=i
CCOC(=O)C1=C(C)NC(C)=C(C(=O)OCC)C1/C=C/c1ccccc1OC	1.3	i	.	.
COC(=O)c1ccc(NC(=O)C2CCCN2S(=O)(=O)c2ccc(F)cc2)cc1 (configuration not stated)	1	i	.	.
Fc1ccc(C(c2nnnn2C2CCCC2)N(Cc2ccco2)CC2CCCO2)cc1 (configuration not stated)	.	i	.	.
Cn1c(=O)n(C)c2cc(NC(=O)c3ccc(F)cc3)ccc21	0.28	i	.	.
CCS(=O)(=O)n1nc(-c2ccccc2)nc1NCc1ccco1	0.01	i	.	.
CS(=O)(=O)N(CC(=O)N1CCc2ccccc2C1)c1cccc(F)c1	.	i	.	.
CCn1c(SC/C=C/c2ccccc2)nnc1-c1cccs1	.	i	48%*	i
CCC(=O)c1ccc(OCCn2cnc3ccccc32)cc1	0.46	i	.	.
O=C(NC(=S)NNC(=O)c1cccs1)c1ccccc1	.	i	.	.
C/C(=N\OCc1nc2ccccc2c(=O)n1/N=C/c1cc([N+](=O)[O-])ccc1O)c1ccccc1	2.1	i	.	.
COc1ccccc1C(CCNCc1ccccc1)c1ccc(OC(C)C)cc1 (configuration not stated)	.	i	58%*	i
CCCCC#Cc1ccccc1CC(=O)Nc1ccccc1	7.1*	i	i	i	CHO-K1 ctr=99*;KCNQ1 sel pot=-6;KCNQ2 pot conf=9.6*;Kir2-1 sel=-37;KCNQ2 W236L MoA=i
CCCC(=O)NCCc1nc2ccccc2n1CCC	2	i	.	.
CCC(C)NC(=O)CCc1nc2ccccc2n1-c1ccccc1 (configuration not stated)	.	i	.	.
CCOC(=O)C1=NN(C(=O)c2ccc(C)cc2)C(O)(c2ccc(Cl)cc2)C1 (configuration not stated)	25*	i	i	380%*	CHO-K1 ctr=0.0*;KCNQ1 sel pot=-18;KCNQ2 pot conf=57*;Kir2-1 sel=-15;KCNQ2 W236L MoA=i
O=C1c2ccccc2S(=O)(=O)c2cc(C(=O)N3CCC(C(=O)N4CCCCC4)CC3)ccc21	0.68	i	.	.
CN(C)S(=O)(=O)Oc1cccc(C(=O)Nc2ccc([N+](=O)[O-])cc2)c1	0.74	i	.	.
O=[N+]([O-])c1ccc(S(=O)(=O)N2CCSC2c2ccco2)cc1 (configuration not stated)	.	i	.	.
Cc1ccsc1C(=O)NCCc1c[nH]c2ccccc12	0.21	i	.	.
Cc1ccc(NC(=O)CN2C(=O)NC3(CCCCC3C)C2=O)cc1S(=O)(=O)N1CCCCC1 (configuration not stated)	0.3	i	.	.

High-throughput results from PubChem BioAssay.
